Measured values taken from ChEMBL document CHEMBL3433997, “St. Jude Leishmania screening dataset” (2016).

Columns and labels:
Format in all cases: functional
[1] = target: Solute carrier family 2, facilitated glucose transporter member 1 (Homo sapiens) (UniProt P11166); test: ST_JUDE_LEISH: Cytotoxicity at 2uM final concentration against transgenic Leishmania Mexicana promastigotes LmGLUT1 that are glucose transport deficient and complemented with the human glucose transporter GLUT1. Activity is measured by DNA content using SYBR green in vitro
Solute carrier family 2, facilitated glucose transporter member 1 (Homo sapiens), sequence (P11166 whole entry): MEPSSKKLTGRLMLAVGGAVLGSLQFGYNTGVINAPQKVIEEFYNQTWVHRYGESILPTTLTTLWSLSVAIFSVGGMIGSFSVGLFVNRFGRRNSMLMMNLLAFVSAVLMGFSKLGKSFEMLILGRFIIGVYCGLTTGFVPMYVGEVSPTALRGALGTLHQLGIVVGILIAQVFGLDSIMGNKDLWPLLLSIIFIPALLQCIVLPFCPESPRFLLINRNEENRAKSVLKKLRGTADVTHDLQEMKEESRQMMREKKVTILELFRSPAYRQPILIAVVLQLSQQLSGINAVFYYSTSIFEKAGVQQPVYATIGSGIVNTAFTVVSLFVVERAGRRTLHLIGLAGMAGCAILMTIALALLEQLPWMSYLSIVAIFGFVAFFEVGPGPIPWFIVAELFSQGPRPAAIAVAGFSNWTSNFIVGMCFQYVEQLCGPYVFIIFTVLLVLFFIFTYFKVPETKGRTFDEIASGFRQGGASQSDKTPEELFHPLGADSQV

[2] = target: Hexose transporter 1 (Plasmodium falciparum) (UniProt O97467); test: ST_JUDE_LEISH: Cytotoxicity at 2uM final concentration against transgenic Leishmania Mexicana promastigotes LmPfHT that are glucose transport deficient and complemented with the Plasmodium falciparum hexose transporter. Activity is measured by DNA content using SYBR green in vitro
[3] = target: Glucose transporter (Leishmania mexicana) (UniProt O61059); test: ST_JUDE_LEISH: Cytotoxicity at 2uM final concentration against transgenic Leishmania Mexicana promastigotes LmGT2 that are glucose transport deficient and complemented with the L. Mexicana glucose transporter 2. Activity is measured by DNA content using SYBR green in vitro

Row | Structure (SMILES) | inhibition [1] [%] | inhibition [2] [%] | inhibition [3] [%]
1 | CN1CCC(C(=O)Nc2ccc(-c3ccc(-c4nc5ccccc5[nH]4)s3)cc2)CC1 | 0.79 | -2.31 | 0.49
2 | O=C(NCc1cccc(OC(F)(F)F)c1)c1cnc2c(c1)nc(-c1c[nH]c(-c3ccccc3)n1)n2CCc1c[nH]cn1 | 2.3 | 2.34 | -2.01
3 | c1ccc2sc(Sc3ncnc4sccc34)nc2c1 | 2.07 | -1.08 | 0.27
